The list is not random: actives were taken first. Their share in the collection is about 2%.
Granule exo inh: lytic granule exocytosis inhibition. 0.66% of 360,000 active. TALL-104 LAMP-1 surface exposure, flow cytometry; cells stimulated with thapsigargin and PMA. inhibition, % at 10 µM. AID 651702;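 active means inhibition above about 55%, limit read from the data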
PG9 Ab binder: small molecules binding HIV-1 gp120 antibody PG9; inhibition, % at 6.7 µM; 0.43% of 360,000 active; TR-FRET gp120-PG9 antibody binding; in the data active means inhibition above about 8.5%
ABCB6 inh MLPCN: inhibitors of human ABC transporter ABCB6 | Q9NP58 | fluorescence ratio to DMSO, % at 10 µM | K562-ABCB6 porphyrin accumulation, flow cytometry, 1 h; active compounds read low | 0.19% of 360,000 active;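 active means fluorescence ratio to DMSO below 75%, the collection mean minus 3 SD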;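 further: signal is porphyrin accumulated inside mitochondria; 100% equals median channel fluorescence of DMSO control wells; lower ratio means ABCB6 inhibition with less porphyrin fluorescence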
Rev-erbA mod: modulators of human Rev-erb alpha DNA binding; P20393; Rev-erbα–FITC-DNA binding, fluorescence polarization, 90 min; activity, % at 10 µM; 0.79% of 370,000 active; AID 1259318;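 active means activity above about 14%, limit read from the data; passing the limit was not always enough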;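 further: 0% = DMSO wells with 35 nM protein and 100% = DMSO wells with 750 nM protein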
VLA-4 inh: inhibition in a human VLA-4 binding assay | P13612 | 0.2% of 330,000 active | inhibition, % (about 7 µM as worked out from the volumes in the protocol) | VLA-4 expressing cells, ligand binding flow cytometry; in the data active means inhibition above about 50%
VLA-4 allo CP: confirmation of allosteric modulators of human VLA-4 integrin; U937 cells, HUTS-21 LIBS mAb binding, flow cytometry; LDV ligand present at threefold Kd; shares compounds with VLA-4 inh; inhibition, % at 6.7 µM; 2% of 1,300 active; AID 2813; in the data active means inhibition above about 40%;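 further: 0% = ligand without compound and 100% = no ligand background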
ABCB6 blocker 1: blocks the human ABCB6 transporter | AID 602430 | 700 tested, under 10 active | K562-ABCB6 porphyrin accumulation, flow cytometry, 1 h; active compounds read low | shares compounds with ABCB6 inh MLPCN | ratio response (% of DMSO), % at 10 µM;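 active means repeat-averaged ratio response below 75% of DMSO, the collection mean minus 3 SD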;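 further: median porphyrin fluorescence at 575 nm with 488 nm excitation from mitochondria; lower ratio means less porphyrin signal so ABCB6 inhibition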
PG9 binder conf: confirmation of small molecules binding HIV-1 gp120 antibody PG9 | 90% of 1,500 active | inhibition, % at 6.7 µM | TR-FRET PG9 antibody binding, biochemical | shares compounds with PG9 Ab binder | AID 651571; in the data active means inhibition above about 9%
PGV04 counter: counter-screen for PG9 binders: binding control antibody PGV04; shares compounds with PG9 Ab binder; TR-FRET PGV04 antibody-gp120 binding, biochemical; inhibition, % at 6.7 µM; 95% of 1,500 active; AID 651604; in the data active means inhibition above about 9.5%
Rev-erbA confirm: confirmation of modulators of human Rev-erb alpha DNA binding; Rev-erb alpha FITC-DNA binding, fluorescence polarization, 90 min; 61% of 3,000 active; activation, % at 25 µM; shares compounds with Rev-erbA mod;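 active means activation at or above a set limit, or at least 3 SD above the negative control mean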;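 further: 0% = 35 nM protein with DMSO and 100% = 750 nM protein high control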
RORg DNA counter: RORgamma DNA-binding activity, dose-response counter-screen; shares compounds with Rev-erbA mod; 8% of 910 active; IC50, µM; purified RORgamma protein-FITC-DNA binding, fluorescence polarization;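 active means Compounds whose fitted half-maximal concentration for disrupting protein-DNA binding is below 10 micromolar; the record names Rev-erb in its text, so the target is in doubt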
* = called active by the depositor; · = not tested or not shown.

SMILES | Granule exo inh | PG9 Ab binder | ABCB6 inh MLPCN | Rev-erbA mod | VLA-4 inh | ABCB6 blocker 1 | others
Cc1cc(C)cc(CC(=O)N2CCC2(C)C(=O)NS(=O)(=O)c2cccc(F)c2)c1 (stereo not drawn) | -2.4 | -3.6 | 100.0 | 1.9 | · | 103.0
COC(=O)CC#C[C@@H](C)[C@H](NS(=O)(=O)c1ccc(C)cc1)C(C)(C)C | · | -0.1 | · | 2.3 | · | ·
CNc1nc(C)nc(-n2nc(C)cc2C)n1 | 1.5 | 0.6 | 88.0 | -5.0 | -7.4 | · | VLA-4 allo CP=-0.8
Cc1ccc(-c2nc(N/N=C/c3ccccc3[N+](=O)[O-])c3ccccc3n2)cc1 | -1.0 | 1.4 | 74.0* | -2.3 | -9.4 | 98.0
NC(=O)COc1ccc2oc(-c3ccccc3)cc(=O)c2c1 | 0.8 | -0.9 | 96.0 | 0.0 | · | ·
O=C(Nc1ccc(F)cc1)OCc1cn(Cc2cc(F)cc(F)c2)nn1 | · | · | · | -4.3 | · | ·
COC(=O)c1ccc(NC(=O)CN(c2ccc(C)cc2)S(=O)(=O)c2c(C)nn(C)c2C)cc1 | -0.3 | 0.7 | 97.0 | 2.7 | 4.5 | · | VLA-4 allo CP=4.4
Cc1ccccc1N1C(=O)[C@@H]2Cc3ccccc3CN2C1=O | -1.0 | 0.7 | 68.0* | -7.7 | 13.1 | 98.0
OCCC1CN(Cc2cnc(-c3ccccc3)s2)CCN1C1CCCC1 (stereo not drawn) | 26.8 | -3.6 | 101.0 | 0.4 | 43.5 | · | VLA-4 allo CP=3.7
O=C(Nc1ccc(Cn2cccn2)cc1)c1ccc(COc2ccc(Br)cc2)cc1 | -0.7 | 2.4 | 72.0* | 0.8 | 11.6 | 102.0
OCCNc1c2ccccc2nc2c(F)c(F)c(F)c(F)c12 | -1.8 | -3.3 | 71.0* | 11.1 | -186.2 | 109.0
CCOC(=O)c1ccc(S(=O)(=O)N2CC(=O)Nc3ccccc32)cc1 | -0.5 | -1.0 | 68.0* | -3.8 | -23.1 | 106.0
Cc1ccccc1CNC(=O)c1ccc2nc(N3CCOCC3)sc2c1 | 2.4 | 0.6 | 101.0 | -1.4 | -3.7 | · | VLA-4 allo CP=11.0
CCC(=O)c1cn(CC(=O)Nc2ccc(C)cc2C)c2ccccc12 | -2.0 | 11.6* | 101.0 | 36.2* | -1.1 | · | VLA-4 allo CP=0.0;PG9 binder conf=12.4*;PGV04 counter=18.2*;Rev-erbA confirm=40.4*;RORg DNA counter=9.78*
O=C(O)COCC(=O)N1CCCN(c2nccc(C(F)(F)F)n2)CC1 | 25.9 | · | 50.0* | · | 4.7 | 102.0
COc1cc(CCC(C)=O)ccc1OC(=O)c1c(-c2c(F)cccc2Cl)noc1C | · | 0.9 | · | 1.8 | · | ·
CC(C)CN(C(=O)CCC(=O)OCC(=O)N(C)c1ccccc1)c1c(N)n(CC(C)C)c(=O)[nH]c1=O | 2.1 | 0.5 | 100.0 | 4.0 | -16.6 | 102.0
O=c1c2c(nc(NCCO)n1CC1CCCCC1)-c1ccccc1CC21CCCC1 | -1.1 | 0.0 | 61.0* | 2.0 | 11.7 | 100.0
COc1ccc(N2CCN(c3ncccc3C#N)CC2)cc1 | -1.3 | -0.8 | 74.0* | -1.5 | -5.4 | 101.0
c1nc(NCC2CCCOC2)c2cc(-c3ccc4c(c3)OCO4)ccc2n1 (stereo not drawn) | · | · | · | -2.5 | · | ·
CN1CCCCC(NC(=O)c2ccc3ccccc3c2)C1=O (stereo not drawn) | · | 0.1 | · | 1.3 | · | ·
COC(=O)C1CN(Cc2ccccc2)CCS(=O)(=O)N1Cc1cn(Cc2ccc(Cl)cc2)nn1 (stereo not drawn) | · | · | · | -6.0 | · | ·

High-throughput results (PubChem)
